Residues, ends and D or L forms follow the SMILES beside them. *: point of attachment. Cbz = O=C(OCc1ccccc1)*; CH2Cl = ClC*

The target in assay [1] is Tumor necrosis factor receptor superfamily member 10B (Homo sapiens) (UniProt O14763). In words: viability loss of caspase-8 NB7 cells with TRAIL – with/without TRAIL, luminescence panel, confirmation (AID 651596). To be noted: NB7 neuroblastoma + caspase-8, TRAIL sensitization, NB7 Caspase-8, with TRAIL, mean of runs, at 10 µM, stronger effect = higher value.
Chain of Tumor necrosis factor receptor superfamily member 10B (Homo sapiens) (O14763 whole entry, looked up): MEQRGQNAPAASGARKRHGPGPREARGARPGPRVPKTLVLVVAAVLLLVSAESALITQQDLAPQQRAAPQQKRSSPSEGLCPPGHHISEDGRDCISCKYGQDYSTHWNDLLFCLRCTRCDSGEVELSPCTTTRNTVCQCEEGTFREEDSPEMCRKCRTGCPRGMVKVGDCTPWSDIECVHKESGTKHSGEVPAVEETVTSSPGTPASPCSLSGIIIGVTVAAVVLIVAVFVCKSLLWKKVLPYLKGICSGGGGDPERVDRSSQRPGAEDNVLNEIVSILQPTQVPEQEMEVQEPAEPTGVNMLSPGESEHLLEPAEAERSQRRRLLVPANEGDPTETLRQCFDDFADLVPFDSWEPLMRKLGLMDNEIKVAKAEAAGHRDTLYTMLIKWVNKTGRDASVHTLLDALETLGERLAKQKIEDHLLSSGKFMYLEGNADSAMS
Assay in assay [2]: as above
As to conditions: NB7 neuroblastoma + caspase-8, without TRAIL, NB7 Caspase-8, without TRAIL, mean of runs, at 10 µM.

On to `O=C(CCl)N=c1sccn1Cc1cccc2ccccc12`, for which the activity in assay [1] came to 98.8%; in assay [2], 99.1%.
In the same order, the values of `O=C(NC(=S)Nc1ccccn1)c1ccc(-c2ccccc2)cc1` are 76.3% and 72.8%.
For `Cc1cc(-c2csc3nc[nH]c(=S)c23)cc(C)c1C`, in that order: 79.3% and 74.9%.
In the same order, the values of `C/C(=N\NC(=O)c1ccn(C)n1)c1cccc(NC(=O)c2ccc(C)s2)c1` are 48.5% and 45.5%.
For `O=c1[nH]c(Nc2nc3ccccc3o2)nc2c1CCCC2`, the results for the activity in assay [1] and in assay [2] were 79.8% and 57%, respectively.
For `COc1ccccc1NC(=O)Nc1ccc2c(c1)nnn2C`, in that order: 20.6% and 7.6%.
For `CSc1cc(-c2ccc(Cl)cc2)n(Cc2ccccc2)c(=O)c1C#N`, in that order: 72.2% and 48.5%.
For `Cn1c(-c2ccccc2)cc2onc(-c3ccccc3)c2c1=O`, in that order: 85.5% and 85.7%.
Take `O=C(Nc1ccc(Cl)c(Cl)c1)Nc1ccccc1C(=O)O`: the activity in assay [1] worked out at 44.6%; in assay [2] it was 42.5%.
As for `Cc1nn(-c2ccccc2)c(Cl)c1/C=N/NC(=O)c1ccn[nH]1`, the activity in assay [1] is 79.8%; in assay [2], 71.3%.
For `N#CC1=C(N)N2C(=C(C#N)C1c1cccc(Br)c1)Nc1ccccc12` (configuration not stated), in that order: 55.6% and 61.6%.
For the molecule `COc1ccc(CC(N)c2csc(NC(=O)c3cc(C(C)(C)C)nn3Cc3ccccc3)n2)cc1` (configuration not stated), the values for the activity in assay [1] and in assay [2] were 52.9% and 90.5%, respectively.
`CCCCCCCCCCCCCCC[C@@H](O)[C@@H](N)CO`: the activity in assay [1] stood at 84.5%; in assay [2] it was 79.7%.
In the same order, the values of `CCN(CC(=O)N1CCc2ccccc2C1)S(=O)(=O)c1ccc2ccccc2c1` are 42.7% and 62.5%.
In the same order, the values of `COc1ccc(-c2cc3ccc(F)cc3cn2)cc1` are 66.5% and 58.9%.
On to `CC(C)(C)OC(=O)NCCCC[C@H](NC(=O)c1nc[nH]c1C(=O)NC(c1ccccc1)c1ccccc1)C(=O)OC(C)(C)C`, for which the activity in assay [1] came out at 67%; in assay [2], 23.8%.
In the same order, the values of `COc1ccc(/C=C/c2nc3ccccc3n2Cc2ccccc2OC)cc1` are 78.5% and 67.7%.
In the same order, the values of `Clc1ccccc1-c1nnc(-c2ccc3c(c2)OCO3)o1` are 53.9% and 50.7%.
In the same order, the values of `Cn1cnc([N+](=O)[O-])c1Sc1nc(N)nc2c1ncn2C1OC(CO)C(O)C1O` (configuration not stated) are 66.8% and 75.4%.
As to `NC(=O)c1ccccc1N/C=C/C(=O)c1ccc(F)cc1`, the activity in assay [1] is 78.8%; in assay [2] it was 73%.
With `O=C(N/N=C/c1cn(-c2ccccc2)nc1-c1cc2ccccc2o1)c1cccnc1`, the activity was determined as 61.2% in assay [1] and 50.2% in assay [2].
As for `COc1ccc2nc(Cl)c(/C=N/Nc3ccccn3)cc2c1`, the activity stood at 64.5% in assay [1] and 59.5% in assay [2].
In the same order, the values of `O=C(Nc1ccccn1)c1sc2cccc(F)c2c1Cl` are 82.7% and 76.6%.
For `COc1ccccc1/C=C/C1(C(=O)NC2CCCC2)CC(=O)N1c1ccc(C)cc1` (configuration not stated), in that order: 90.2% and 88.8%.
In the same order, the values of `CC(C)Sc1cc(Cl)nc(NC(=O)Nc2ccccc2)n1` are 98.4% and 99.7%.
`Nc1c(N(CCC2=CCCCC2)C(=O)COc2ccc(F)cc2)c(=O)[nH]c(=O)n1Cc1ccccc1`: the activity was found to be 27.3% in assay [1] and 23% in assay [2].
For `CCCCCCc1cc2cc(C(=O)Nc3ccccc3)c(=O)oc2cc1O`, in that order: 72.8% and 65.2%.
In the same order, the values of `Cc1cccc2sc(NNC(=O)c3ccc(S(=O)(=O)N4CCCC(C)C4)cc3)nc12` (configuration not stated) are 51.8% and 42.3%.
For `CN(NC(=O)C(C)(C)C)c1nc(-c2ccccc2)nnc1C(F)(F)F`, in that order: 43.9% and 55.6%.
Regarding `COc1ccc(NC(=O)N2CCc3ccccc32)cc1`, the values for the activity in assay [1] and in assay [2] were 64.4% and 64%, respectively.
In the same order, the values of `Cc1ccc(-c2nnc(-c3cccc4ccccc34)o2)cc1` are 58.2% and 44%.
For `CSc1nnc(NC(=O)c2ccc3c(c2)OCO3)s1`, in that order: 76.5% and 78.7%.
In the case of `COc1ccc(C=C2C=C(C(C)(C)C)C(=O)C(C(C)(C)C)=C2)cc1OC`, the values for the activity in assay [1] and in assay [2] were 93.4% and 98.8%, respectively.
With `C/C(Cn1nnc([N+](=O)[O-])n1)=N\NC(=O)c1ccc(O)cc1`, the activity was 50.4% in assay [1] and 48.3% in assay [2].
On to `CCc1ccc(C(=O)Nc2cc(C)ccc2F)s1`, for which the activity in assay [1] was -9.2%; in assay [2] it was 27.4%.
`O=C(CCN1C(=O)c2ccccc2C1=O)Nc1ccc(-c2nc3ccccc3s2)cc1`: the activity came out at 44.4% in assay [1] and 41.9% in assay [2].
In the same order, the values of `CCCCC1CCC(C(=O)N(CCCC)c2c(N)n(CCCC)c(=O)[nH]c2=O)CC1` (configuration not stated) are 81.5% and 77.5%.
For `Clc1ccc(-c2nc(-c3cnccn3)no2)cc1`, in that order: 45.6% and 39.1%.
In the same order, the values of `CCn1cc(Cl)c(C(=O)Nc2ccc3c(c2)OCCO3)n1` are 39.5% and 34.1%.
For `CCOC(=O)c1sc2nc(-c3ccccc3)ccc2c1N`, the activity in assay [1] turned out to be 76.1%; in assay [2], 66.1%.
On to `CC(C)(C)Nc1ncnc2c1cnn2-c1ccccc1`, for which the activity in assay [1] amounted to 73.8%; in assay [2], 69.5%.
For `C=CCNc1ncnc2c1ncn2C1OC(CO)C(O)C1O` (configuration not stated), in that order: 46.8% and 60.6%.
For the molecule `COc1ccc(C2C(O)C(c3c[nH]c4ccccc34)=NN2C(=O)CCl)cc1` (configuration not stated), the activity in assay [1] and in assay [2] was 99.2% throughout.
Regarding `Cn1cc([N+](=O)[O-])c(C(=O)Nc2nc(-c3ccc(Cl)cc3)cs2)n1`, the activity stood at 97.3% in assay [1] and 98.7% in assay [2].
Regarding `CC(C)CC(NC(=O)OCc1ccccc1)C(=O)NC(Cc1ccccc1)C(=O)CCl` (stereo not drawn) (Cbz-Leu-Phe-CH2Cl; configuration not given here), the activity in assay [1] was found to be 62.3%; in assay [2], 98%.
In the case of `O=c1c2ccccc2oc2ccc(-c3ccc4cc[nH]c4c3)cc12`, the activity in assay [1] came to 36.5%; in assay [2], 35.8%.

Source of the values: PubChem BioAssay.
